# Where “and” joins values, the source holds several entries; their conditions need not be identical. Equal entries are not always repeated. The panel holds about 83,000 compounds, 20% with a hit somewhere; the sample as a whole holds those more often.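 Activity criterion: percent growth below 10, measured after cells in 96-well plates were exposed to a single compound concentration for 48 hours.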 Calls of active or inactive are those of the source.
# Tested on: PC-3 prostate
# Assay: NCI-60 one-dose screen, 48 h (100 = growth as untreated, 0 = no growth, -100 = all killed)
# Details: 10 µM
# Experimental: Growth inhibition of the PC-3 human tumor cell line is measured as a screen for anti-cancer activity. Cells are grown in 96 well plates and exposed to the test compound for 48 hours. Compounds are tested at a single concentration, which is 10^-5 M for most compounds. The reported endpoint is percent growth (GI% or GIPRCNT), where numbers from 0 - 100% represent growth inhibition, and numbers from -100% - 0 represent cell death. For example, a value of 40 represents 60% growth inhibition. A value of 0 means no net growth occurred over the course of the experiment. A value of -40 indicates 40% of cells at the beginning of the experiment died by the end of the experiment. A value of -100 means all cells are dead at the end of the experiment.
# NCI-60 Human Tumor Cell Lines Screen was performed using the standard one-dose NCI protocol, which is described in more detail at https://dtp.cancer.gov/discovery_development/nci-60/default.htm.
# Compounds with GIPRCNT values below 10 were considered active. Activity score was based on GIPRCNT using the following formula: […]
# Score is 0 for GIPRCNT values of 100 or above, 50 for GIPRCNT values of 0, and 100 for GIPRCNT values of -100.
row,Compound,growth
1,CC(C)c1cc([N+](=O)[O-])cc([N+](=O)[O-])c1O,81.4% (inactive)
2,Cn1c(O)c(N=O)c(=O)n(C)c1=O,101% (inactive) and 95.1% (inactive)
3,CCOP(=O)(OCC)/C(C#N)=C/c1ccc(Br)cc1,95.9% (inactive)
4,COc1ccc(/C=C\[N+](=O)[O-])cc1OC,68.9% (inactive) and 77.1% (inactive)
5,[Cl][Hg][c]1ccc(Cl)s1,64.1% (inactive)
6,O=S(=O)(F)c1ccc(Cl)cc1,91.4% (inactive)
7,O=C(O)c1cc(Cc2ccc(O)c(C(=O)O)c2)ccc1O (tested in a mixture with another compound),-31.5% (active)
8,COc1cc(/C=C\[N+](=O)[O-])ccc1O,97.6% (inactive) and 90.3% (inactive)
9,COC12C(COC(N)=O)C3=C(C(=O)C(C)=C(N)C3=O)N1CC1C2N1C (stereo not given),47% (inactive)
10,[Cl][Sn]([c]1ccccc1)([c]1ccccc1)[c]1ccccc1,-72.9% (active)
11,CC(Cc1ccc2c(c1)OCO2)NN (stereo not given),76.3% (inactive)
12,CN(C)CC1(N)C(=O)NC(=O)NC1=O,93.5% (inactive)
13,O=C(CBr)Nc1ccc(Cl)cc1,93.3% (inactive)
14,O=[N+]([O-])c1ccc(Br)c([N+](=O)[O-])c1,91.8% (inactive)
15,O=c1[nH]c2ccccc2n1C1CCN(CCCC(c2ccc(F)cc2)c2ccc(F)cc2)CC1,-21.4% (active) and 21.3% (inactive)
16,[O-][n+]1ccccc1S,30.8% (inactive)
17,COc1cc([C@@H]2c3cc4c(c(O)c3C[C@H]3COC(=O)[C@@H]32)OCO4)cc(OC)c1OC,-0.628% (active)
18,O=[N+]([O-])/C=C/c1ccc([N+](=O)[O-])cc1,43.4% (inactive) and 92% (inactive)
19,O=C(CBr)Nc1ccccc1,95.2% (inactive)
20,COc1cc(/C=C/[N+](=O)[O-])cc(Br)c1OC,31.1% (inactive)

row,Compound,growth
1,COc1ccc(/C=C(\C)[N+](=O)[O-])cc1OC,51% (inactive)
2,COC12c3c(C)cc(O)c4c(=O)occ(c34)C(=O)C1C13COC(=O)c4c(O)cc(C)c(c41)C(=O)C2C3OC(C)=O (stereo not given),80.2% (inactive)
3,CC[C@@]1(O)C[C@H](OC2CC(N(C)C)C(O)C(C)O2)c2c(cc3c(c2O)C(=O)c2c(O)ccc(O)c2C3=O)[C@H]1C(=O)OC (stereo not given in full),-57.4% (active)
4,COc1ccccc1/C=C/[N+](=O)[O-],64.1% (inactive)
5,CC[C@@H](C)[C@@H]1NC(=O)C(NC(=O)C(CC(C)C)N(C)C(=O)C2CCCN2C(=O)C(C)O)C(C)OC(=O)C(Cc2ccc(OC)cc2)N(C)C(=O)C2CCCN2C(=O)C(CC(C)C)NC(=O)C(C)C(=O)C(C(C)C)OC(=O)C[C@H]1O (stereo not given in full),-37.2% (active)
6,Cc1cc([N+](=O)[O-])c2ccccc2[n+]1[O-],-10.8% (active) and -56% (active)
7,C[C@]12CC[C@H]3[C@@H](CCC4=CC(=O)CC[C@@H]43)[C@@H]1CC[C@@H]2OC(=O)N(CCCl)N=O,43.1% (inactive)
8,Oc1ccccc1-c1ccccc1,94.4% (inactive) and 98.6% (inactive)
9,COS(=O)(=O)c1ccccc1,102% (inactive)
10,COC(=O)C1C(O)C(C)C(O)C(C)/C=C\C=C(C)C(=O)Nc2c(C)c(OC(C)=O)c3c(c2O)C(=O)C(C)=C2OCOC(=C23)C(C)=CC(C)(O)C(O)C(C)C1O (stereo not given),48.8% (inactive)
11,CC(=O)Nc1c2sscc-2n(C)c1=O,-95.9% (active)
12,Cc1cc(C)c(C[N+](C)(C)C)c(C)c1C,14.3% (inactive)
13,O=C1CCC(=O)N1SC(Cl)(Cl)Cl,91.2% (inactive)
14,O=C(CCl)Nc1ccc(Cl)cc1,62.9% (inactive)
15,COc1cc(/C=C(/C)[N+](=O)[O-])ccc1O,60.7% (inactive) and 56.6% (inactive)
16,CC(C)C1(NC(=O)C2CC3c4cccc5[nH]cc(c45)CC3N(C)C2)OC2(O)C3CCCN3C(=O)C(Cc3ccccc3)N2C1=O (stereo not given),81.1% (inactive)
17,O=[N+]([O-])/C=C\c1ccc2c(c1)OCO2,83% (inactive)
18,O=[N+]([O-])/C=C/c1ccc(Cl)cc1[N+](=O)[O-],46.4% (inactive)
19,CC(C)(C)OOC(=O)/C=C\C(=O)OOC(C)(C)C,95.4% (inactive)
20,COc1ccc2c(ccc3oc([N+](=O)[O-])cc32)c1,9.56% (active)
